Results on 36 compounds are retold here after PubChem BioAssay (NCATS).

The structures appear in SMILES notation. Results filed as inconclusive are left out. Entries that show only a call come without a potency. The source made the active and inactive calls. Calls follow the shape of the dose curve; as a rule, active = well fitted inhibition curve with a large enough effect; inconclusive = small, poorly fitted or top-dose-only effect; inactive = flat fitted curve, though single readings scatter.
Potency is read from the fitted curve at half-maximal effect.

The assay can be described thus: P-glycoprotein substrates identified in KB-8-5-11 adenocarcinoma cell line, qHTS therapeutic library screen (AID 1346987). Also: nearly all actives have a fitted effect of over 65% in size. To be noted: KB-8-5-11 (P-gp overexpressing) viability, CellTiter-Glo, 72 h; series mostly up to 44.5 µM. The method, boiled down:
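Steps: plate 500 KB-8-5-11 cells/well in DMEM + 10% FCS (colchicine removed); pin compounds in dose-response; incubate 72 h, 37 degree C, 5% CO2; add CellTiter-Glo, 5 min; read luminescence.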
A general note: Quantitative high-throughput screening tests each substance at several concentrations.
Regarding `C[C@H]1CO[C@@H]2Cn3cc(C(=O)NCc4ccc(F)cc4F)c(=O)c(O)c3C(=O)N12`, the Potency entry was “inactive”.

Take `Cc1cc(N2CCOCC2)ccc1Nc1nc(NC2CCCCC2)c2[nH]cnc2n1`: the Potency was 1.3 µM (active).

For the compound `C[C@H]1C[C@@H]2[C@H]([C@@H](O)C[C@@]3(C)[C@H]2CC[C@]3(O)C(=O)COC(=O)CCC(=O)O)[C@@]2(C)C=CC(=O)C=C12`, the Potency result was “inactive”. With `CC(C)(C)c1ccc(C(=O)Nc2cc(Cl)c(Br)cc2C(=O)O)cc1`, the Potency is 10.3 µM (active). Regarding `CC1=CC2/C=C(\C)CCC(O)C(=O)C(O)CC(=O)C23C(=O)NC(CC(C)C)C3C1C` (stereo unspecified), the Potency entry is “inactive”. On to `CC1(S(=O)(=O)O)CC(=O)c2ccccc2C1=O` (stereo unspecified), for which the Potency result is “inactive”. Consider `Fc1ccc(-c2cncc(CN3CCN(c4cccc5c4OCCO5)CC3)c2)cc1`, for which the Potency entry was “inactive”. Same read-out and setting: under `C=C1C(=O)O[C@@H]2C=C(COC(C)=O)CC/C=C(\CO)CC[C@@H]12` stands “inactive”; under `COc1ccc(CCO[C@@H]2O[C@H](CO[C@H]3OC[C@](O)(CO)[C@H]3O)[C@@H](OC(=O)/C=C/c3ccc(O)c(O)c3)[C@H](O[C@@H]3O[C@@H](C)[C@H](O)[C@@H](O)[C@H]3O)[C@H]2O)cc1OC`, “inactive”. As to `CC(C)NC(=O)N1CC[C@H](N=C2Nc3cc(F)ccc3N(CC(F)F)c3ccc(Cl)cc32)C1`, the activity change, negative = cytotoxicity is -19.3% [at 9.29 µM] (inactive). Regarding `COc1cc(NC(=O)c2cc(C3CC3)on2)c(OC)cc1Cl`, the Potency entry was “inactive”. As to `COC(=O)C[C@](O)(CCCC(C)(C)O)C(=O)O[C@@H]1C(OC)=CC23CCCN2CCc2cc4c(cc2[C@H]13)OCO4` (stereo partly specified), the Potency is 13 µM (active). For `CCNC1(C(N)=O)CCN(c2ncnc3c2nc(-c2ccccc2Cl)n3-c2ccc(Cl)cc2)CC1`, the Potency entry was “inactive”. On to `CC1=C(C(=O)OC2CCCCC2)C(c2ccc([N+](=O)[O-])cc2)C2=C(CC(C)(C)CC2=O)N1` (stereo unspecified), for which the Potency entry was “inactive”. For `C[C@H]1C[C@H]2[C@@H]3CCC4=CC(=O)C=C[C@]4(C)[C@@]3(F)[C@@H](O)C[C@]2(C)[C@@]1(O)C(=O)CCl`, the Potency result is “inactive”.

Regarding `C=C1C(=O)O[C@@H]2[C@H]3C(C)=CC(=O)C3=C(C)[C@@H](OC(=O)/C(C)=C\C)[C@H](O)[C@@H]12`, the Potency entry was “inactive”. In the case of `CC(=O)OC1C(OC(=O)c2ccccc2)C2C(C)(C)CCC(OC(C)=O)C2(C)C23CCC(C)(C2)C(=O)CC13` (stereo unspecified), the Potency entry is “inactive”. Consider `N#Cc1ccc(-c2ccc(S(=O)(=O)Nc3cccc(N)n3)cc2)cc1`, for which the Potency entry is “inactive”. As to `C=C1CC2OC(=O)C(=C)C2C(O)/C=C(\C)CCC1O` (stereo unspecified), the Potency entry was “inactive”. For `CC1(C)CCCC2(C)C1C(=O)C=C(C(=O)O)C2(O)C(=O)O` (stereo unspecified), the Potency entry is “inactive”. On to `NS(=O)(=O)c1ccc(NC(=O)Nc2ccc(F)cc2)cc1`, for which the Potency entry is “inactive”. Turning to `COc1cc(N2CCC(O)CC2)ccc1Nc1nc(Nc2ccccc2S(=O)(=O)C(C)C)c2[nH]cnc2n1`, the Potency result was “inactive”. With `CC[C@H](C)/C=C(C)/C=C/C1=CC2=C(Cl)C(=O)[C@](C)(O)[C@H](OC(C)=O)[C@H]2CO1`, the Potency result is “inactive”. Take `CCC(=O)OCC(=O)[C@@]1(OC(=O)CC)[C@H](C)C[C@H]2[C@@H]3CCC4=CC(=O)C=C[C@]4(C)[C@@]3(F)[C@@H](O)C[C@@]21C`: the Potency entry is “inactive”. Consider `Cn1ncc(Cl)c1-c1cc(C(=O)N[C@H](CN)Cc2cccc(F)c2)sc1Cl`, for which the Potency was 18.4 µM (active). As to `O=C(Nc1ncc([N+](=O)[O-])s1)c1ccccc1O`, the Potency is 5.8 µM (active). Take `C[C@@H](NC(=O)c1ccc(C#Cc2cccc(F)c2)cn1)C(C)(C)O`: the Potency result was “inactive”. In the case of `CCC(=O)N1CCOc2c(cc(-c3ccc(OC)c(OC)c3)cc2OC[C@H]2CCCN(C)C2)C1`, the Potency result is “inactive”.

Turning to `CCCCCCCCCCCCCCCCCC(=O)[O][Al]`, the Potency entry is “inactive”. Still for that read-out and setting: under `O=C(NCc1ccc(OC(F)(F)F)cc1)C1c2c(F)cccc2C(=O)N1CCc1ccccn1` (stereo unspecified) stands “inactive”; under `O=c1[nH]cnc2[nH]cc(CN3CCCCC3)c12`, “inactive”. Still for that read-out and setting: under `CC(O)(C(=O)C1CC1(CO)COC1OC(CO)C(O)C(O)C1O)C1C(O)CC2C3CC=C4CC(O)CC(O)C4(C)C3C(O)CC21C` (stereo unspecified) stands 0.611 µM (active); under `CC(C)c1ccc(NC(=O)Cn2cnc3c2c(=O)n(C)c(=O)n3C)cc1`, “inactive”; under `CCC[C@@]1(CCc2ccccc2)CC(O)=C([C@H](CC)c2cccc(NS(=O)(=O)c3ccc(C(F)(F)F)cn3)c2)C(=O)O1`, “inactive”. `C[C@@]12C(=O)N(c3ccc(C(=O)Nc4cccc5cccnc45)cc3)C(=O)[C@@H]1[C@@H]1C=C[C@H]2C1`: the Potency result is “inactive”.

For the compound `C=CC(=O)Nc1ccc2ncnc(Nc3cccc(Br)c3)c2c1`, the Potency is 8.2 µM (active).
